Experimental data as given in PubChem BioAssay AID686970 (National Center for Advancing Translational Sciences (NCATS), 2013).
Among all 360,000 compounds or so, about 6,000 (1.7%) were called active. Another 8% or so got no clear call; they are omitted. For the sample, actives were picked, then their nearest neighbours and some compounds at random. Unmarked numbers belong to inactive results. Calls come from the whole dose curve; as a rule, active = well fitted cell-killing curve with a large enough effect; inconclusive = small, poorly fitted or top-dose-only effect, or effect the other way; inactive = flat fitted curve, though single readings scatter.

Experiment: qHTS for induction of synthetic lethality in tumor cells producing 2HG: qHTS for the HT-1080-NT fibrosarcoma cell line; note: nearly all actives have a fitted effect of over 55% in size
Details: HT-1080-NT fibrosarcoma viability, CellTiter-Glo ATP luminescence, 48 h; series mostly up to 46.1 µM; activity, negative = less viability: at the top concentration
From the text: Unbiased genomic sequencing for 22 glioma genomes found recurrent mutation of IDH1 on chromosome 2q33, a gene encoding the cytosolic isoform of IDH1 associated with the tricarboxylic acid cycle (TCA) that catalyzes the oxidative decarboxylation of isocitrate, yielding alpha-ketoglutarate and CO2 via NADP+ to NADPH conversion. Subsequent studies confirmed the recurrent IDH mutations in up to 70% of secondary gliomas and in 10% of AML cases. In addition, the somatic mutation of cancer-associated IDH1 is a point mutation resulting in various amino-acid substituents at Arginine132 (IDH1 R132), a key residue found in the enzyme's active site that when mutated, results in the loss-of-function in metabolizing isocitrate but confers a gain-of-function to produce the oncometabolite 2-hydroxyglutarate (2HG). This in effect defines IDH1 as an oncogene and provides an extraordinary opportunity to discover chemical probes against mutant IDH1 that may translate into much needed new therapies for glioma and AML patients.
This assay aims to perform a synthetic lethal screen for chemical probes specific for 2HG-producing tumor cells using matched paired cell lines (1) HT-1080-NT fibrosarcoma cell line that overproduces 2HG and (2) HT-1080-IDH1KD cell line which has IDH1 expression knocked-down. Desirable compounds are toxic to the NT fibrosarcoma cells but not to the IDH1KD cell line. The data in this AID corresponds to the results of the qHTS against the HT-1080-NT fibrosarcoma cell line.
[1] Dang L, Jin S, Su SM. IDH mutations in glioma and acute myeloid leukemia. Trends of Mol Med. 2010; 16(9): 387-97.
[2] Dang L et al. Cancer-associated IDH1 mutations produce 2-hydroxyglutarate. Nature. 2010; 465(7300):966.
NIH Molecular Libraries Probe Production Centers Network [MLPCN]
NIH Chemical Genomics Center [NCGC]
Assay Submitter (PI): Lenny Dang Ph.D., Agios Pharmaceuticals
Suspensions of trypsinized HT-1080-NT cells were dispensed into white, tissue culture-treated, solid 1536-well plates at 5uL/well (750 cells/well final concentration) in RPMI medium supplemented with 5% FBS. Plates were incubated at 37 degrees C for 2 hours, after which 23 nL of compounds or DMSO were delivered to each well using a pin tool. Plates were then incubated at 37 degrees C for an additional 48 hours. CellTiter-Glo viability reagent (Promega) was dispensed into wells (2.5uL/well) and incubated at room temperature for 10 minutes. The plates were measured on a PerkinElmer ViewLux plate reader for luminescent signal (clear filter, 1 sec exp). DMSO-treated control wells and media-only (no cells) control wells were used to normalize %Activity of identified toxic compounds; DMSO-treated wells corresponded to 0%Activity (100% viability), while media-only controls were used to normalize 100%Activity (0% viability).
Concentration-response curves were fitted to the signals arising from the resulting luminescence. The concentration-effect curves were then classified based on curve quality (r2), response magnitude and degree of measured activity, and compounds were subsequently categorized based on their curve class.
Potency is the fitted concentration of half-maximal effect.

SMILES	activity, negative = less viability	Potency
COc1cc(C(O)c2nc(-c3cnn(C)c3)cs2)ccc1F (stereo not drawn)	4.84%	–
Clc1cccc(N=C2NN=C(c3ccc4c(c3)OCCO4)CS2)c1	–	10 µM (active)
CCNC(=O)c1cc2c(c(-c3cccc(-c4cncnc4)c3)n1)[C@H](CCO)N(C(C)=O)C2	-4.1%	–
Oc1ccccc1N1CCN(C(=S)NCc2ccccc2)CC1	-2.58%	–
COc1cc2c(=O)n(C)c3ccccc3c2cc1OC	4.63%	–
CO[C@@H]1CN(C)C(=O)c2cc(NC(=O)Nc3cc(F)ccc3F)ccc2OC[C@H](C)N(C(=O)c2ccccn2)C[C@@H]1C	2.75%	–
COc1ccc(-c2sc3ccc(OC)cc3c2C#Cc2ccccn2)cc1	-11.5%	–
CCCCCCN1C[C@H](O)[C@@H](n2cc(C3CC3)nn2)C[C@@H]1c1ccc(Cl)cc1	-1.63%	–
O=C(O)C1=C(C(=O)O)C2CCC1C2	-0.299%	–
Cc1ccc(-c2nc3c(C)cc(Br)cn3c2Cc2ccccc2)cc1	17.6%	–
COc1ccc(NC(=O)N(C)C[C@@H]2OCc3cn(nn3)CCCC(=O)N([C@H](C)CO)C[C@H]2C)c(OC)c1	-9.92%	–
COc1ccc(Nc2cc(C)nc(-n3nc(C)cc3C)n2)cc1	–	1.12 µM (active)
NC(=O)NC(CC(=O)NNC(=O)c1ccccn1)c1ccc(Cl)cc1 (stereo not drawn)	-4.41%	–
CN1OC[C@@H]2CN(C(=O)c3cccc4ccccc34)[C@H](c3ccc(N4CCCCC4)cc3)C[C@@H]21	16.6%	–
C=C1C(=O)[C@]23C[C@H]1CCC2[C@@]1(C)C(C[C@@H]3O)[C@](C)(C(=O)O)CC[C@@H]1O (stereo partly drawn)	–	18.4 µM (active)
COc1ccccc1CNc1nc(Nc2ccccc2Cl)c2sccc2n1	-7.83%	–
Nc1c(C(=O)Nc2ccc3c(c2)OCCO3)nnn1Cc1ccccc1	-20.1%	–
CCN1C(=O)[C@@H]2[C@@H]3CN(S(=O)(=O)c4ccccc4C)[C@@H](c4ccc(Cl)cc4)[C@@H]3C(=O)C[C@@H]2C1=O	0.249%	–
CCc1nc2ccc(C(=O)N(C)Cc3ccco3)cn2c1N(C)C(=O)Cc1ccccc1	12.2%	–
O=C(c1ccc(Oc2ccc(Cl)cc2)c([N+](=O)[O-])c1)N1CCCC1	-4.99%	–
CC(=O)Nc1ccc(S(=O)(=O)N(C)c2nc3ccccc3nc2Cl)cc1	-0.551%	–
COc1ccc(NC(=O)CN2C(=O)NC(C)(c3ccccc3)C2=O)cn1 (stereo not drawn)	5.3%	–
Oc1ccc(-c2nc3ccccc3nc2-c2ccc(O)cc2O)c(O)c1	-11.5%	–
O=C(c1ccc(N2CCCC2=O)cc1)N1CCN(c2ccc(C(F)(F)F)cc2[N+](=O)[O-])CC1	-4.69%	–
CCC(CC)C(C(=O)NC1CCCC1)N1CCN(c2cc(C)nc3ccccc23)CC1 (stereo not drawn)	-28.7%	–
COc1ccc(CCNC(=S)NC(=O)/C=C/c2ccc(C)cc2)cc1OC	–	6.31 µM (active)

SMILES	activity, negative = less viability	Potency
COc1ccccc1-n1c(SCC(=O)Nc2cccc(C(=O)O)c2)nnc1-c1ccccc1O	12.6%	–
Cc1ccc(NC(=S)N(CCCN2CCCC2)Cc2cccn2Cc2ccc(Cl)cc2)cc1	–	23.1 µM (active)
Cc1ccc(S(=O)(=O)N2CC3C(=O)C[C@@H](c4ccccc4Cl)N(S(=O)(=O)c4ccc(C)cc4)C3CC2c2ccccc2)cc1 (stereo partly drawn)	4.22%	–
COc1ccc(NC(=O)C2Cc3c(-c4cccc(NC(C)=O)c4)ccnc3O2)cc1OC (stereo not drawn)	-32.4%	–
CN(Cc1ccccc1)C(=O)[C@@H]1CCCN1C(=O)[C@@H]1CCCN1C(=O)c1c(F)cccc1F	24.6%	–
Cc1cc2nc(-c3ccc(F)cc3)c(Cc3ccsc3)n2c(C)c1Br	-22.5%	–
O=C(CCc1ccccc1Cl)Nc1ccc(S(=O)(=O)Nc2nccs2)cc1	7.81%	–
Cc1cccc(CN2CCC(CNC(=O)Nc3ccc(F)c(Cl)c3)CC2)c1	–	16.4 µM (active)
CC1(C(=O)Nc2ccc3c(c2)OCCO3)CSCC(=O)N1CCOc1ccccc1 (stereo not drawn)	-1.2%	–
Cc1cccc(S(=O)(=O)N(C)C[C@@H]2OCc3cnnn3CCCC(=O)N([C@H](C)CO)C[C@@H]2C)c1	-1.34%	–
CCOc1cccc(-n2nnnc2-c2ccc(OC)cc2)c1	–	5.8 µM (active)
CC(NC(=O)c1ccccc1F)c1cccc2ccccc12 (stereo not drawn)	-0.858%	–
O=C(NCc1cccnc1)c1ccc2nc([C@@H]3O[C@H](CO)[C@H](O)[C@H](O)[C@H]3O)[nH]c2c1	28.8%	–
COc1ccc(C(=O)NCC[N+](C)(C)C)cc1	21.8%	–
O=S1(=O)CC(N2CCN(c3ccccn3)CC2)CN1Cc1ccc(F)cc1 (stereo not drawn)	4.82%	–
COc1cccc(-c2cc(NC(C)=O)c3ncc(-c4cccc(C(C)=O)c4)n3c2)c1	-6.83%	–
COc1ccc(NC(=O)CNC(=O)Cc2ccccc2)cc1OC	-0.905%	–
Cc1ccc(-c2nn(-c3ccccc3)cc2C(=O)Nc2cccc(S(=O)(=O)N3CCOCC3)c2)cc1	-0.846%	–
COc1ccc(C2NC(=O)c3ccccc3N2)cc1 (stereo not drawn)	-20.1%	–
CCCOc1ccc(F)cc1-c1cc(C(=O)Nc2ccc(F)cc2)[nH]n1	-17%	–
Cc1cc(NC(=O)/C=C/C(=O)N(c2ccccc2C)C(C(=O)NC2CCCC2)c2ccc(F)cc2)no1 (stereo not drawn)	–	11.2 µM (active)
CCOC(=O)C1CCCN(C(=O)c2ccc(C)c(F)c2)CC1 (stereo not drawn)	12.6%	–
CCOC(=O)N1CCN(C(=O)C[C@@H]2C[C@@]3(C(=O)OC)CCCCC=C3N(CCC3=CCCCC3)C2=O)CC1	-17.7%	–
Fc1cccc(Cc2c(-c3ccc(Cl)cc3)nc3ccc(Cl)cn23)c1	-1.75%	–
COC(=O)c1ccc2nc(-c3ccc(F)cc3)c(Cc3ccc(C)cc3)n2c1	1.66%	–
O=C(CSc1ccccc1)Nc1nnc(/C=C/c2ccccc2)s1	–	23.1 µM (active)

SMILES	activity, negative = less viability	Potency
COc1cccc(CNc2nc(C(F)(F)F)nc3ccccc23)c1	–	23.1 µM (active)
CCNC(=O)C1(C)CCCN(C(=O)c2ccc3ccccc3n2)C1 (stereo not drawn)	18.6%	–
CN1CCN(C(=O)c2ccc(NC(=O)c3ccc(Br)o3)cc2)CC1	28.2%	–
COc1cccc(CN(C)CC(O)COC(c2ccccc2)c2ccccc2C)c1 (stereo not drawn)	–	23.1 µM (active)
COc1ccc(OCC(O)CN(C)C(=O)C(C)Oc2ccccc2)cc1 (stereo not drawn)	-4.49%	–
COc1ccc(C(CC(=O)Nc2ccc(C)cc2)NC(=O)C(F)(F)F)cc1 (stereo not drawn)	1.15%	–
CS(=O)(=O)c1cccc(-c2ccc3nncn3c2)c1	19%	–
CC1(C)N=C(N)NC(Nc2ccc(Cl)cc2)=N1	14.3%	–
COc1ccccc1NC(=O)C1CCCN1S(=O)(=O)c1ccc(Cl)cc1 (stereo not drawn)	-2.2%	–
COCCn1c(SCC(=O)Nc2ccc(F)cc2F)nc2c(c1=O)SCC2	-4.25%	–
Cc1ccc(CNC(=O)CCNC(=O)Cn2ccc3ccccc3c2=O)cc1	1.01%	–
O=C1NC(c2ccc(-c3ccccc3[N+](=O)[O-])o2)C(C(=O)c2ccc(Cl)cc2)C(O)(C(F)(F)F)N1 (stereo not drawn)	–	16.4 µM (active)
NS(=O)(=O)c1ccc(NC(=O)CSc2nnc3c(n2)[nH]c2ccccc23)cc1	-10.4%	–
CCN1C(=O)[C@H]2[C@@H](c3ccc(C(F)(F)F)cc3)N[C@]3(CCCN(Cc4ccc(Br)cc4)C3=O)[C@H]2C1=O	-8.24%	–
CCOC(=O)C(NC(C)=O)C(=O)Nc1ccc(OC)cc1 (stereo not drawn)	14.9%	–
CS(=O)(=O)N1CCCCC1c1cc(C(=O)NCc2ccccc2)no1 (stereo not drawn)	23.6%	–
COc1cccc(NC(=O)Nc2ccc(F)cc2)c1	9.18%	–
CCOC(=O)C1=CC[C@@H](c2ccccc2)N(S(=O)(=O)c2ccc(C)cc2)[C@H]1c1ccc(CC)cc1	-3.93%	–
CCCC(=O)Nc1nc2ccc(NC(=O)c3c(F)c(F)c(OC)c(F)c3F)cc2s1	–	1.03 µM (active)
COc1ccc2sc(N(CCCN(C)C)C(=O)c3ccc(S(=O)(=O)N(C)C4CCCCC4)cc3)nc2c1	-3.54%	–
COc1ccccc1-n1nnnc1S(=O)(=O)Cc1ccc(Cl)cc1	–	20.6 µM (active)
CN(Cc1ccccc1)C(=O)CCC1CCN(C(=O)c2ccco2)CC1	1.67%	–
Cc1cc([N+](=O)[O-])c(-c2ccc(/C=N/n3cnnc3)o2)cc1Cl	–	10 µM (active)
C=C(C)COc1ccc(-c2n[nH]c(C)c2-c2ccccc2)c(O)c1	–	20.6 µM (active)
COc1nc(N=C(N)N)nc2c(C)cccc12	0.365%	–
COc1cccc(/C=N/NC(=O)CNC(=O)c2ccc(S(=O)(=O)N3CCOCC3)cc2)c1OC	-6.44%	–

SMILES	activity, negative = less viability	Potency
CCCc1ccc(S(=O)(=O)N2CCN(C(=O)c3cc(C)on3)CC2)cc1	1.01%	–
COc1cc(OC)cc(C(=O)N[C@H](C(=O)NNC(=O)c2ccc(Br)cc2)C(C)C)c1	-0.305%	–
CCC(C(=O)OCC(=O)Nc1ccc(C(=O)Nc2ccc(OC)cc2)cc1)c1ccccc1 (stereo not drawn)	–	18.4 µM (active)
O=C(Nc1cccc2ccccc12)NC1CC1	0.702%	–
COc1cc(CNc2ncnc3c2ncn3[C@H]2CN(Cc3cccs3)C[C@@H](CO)O2)cc(OC)c1OC	-19.8%	–
O=C(Nc1ccccc1Cl)/C(Cl)=C(\Cl)S(=O)c1ccccc1 (stereo not drawn)	–	20.6 µM (active)
CC(C)Nc1ncnc2c1ncn2[C@H]1CN(Cc2ccncc2)C[C@@H](CO)O1	13.7%	–
Cc1cc(NC(=O)CCN2CCN(Cc3ccccc3)CC2)ccc1Br	–	20.6 µM (active)
CCCNC(=O)C1(C)CCCN(Cc2cccc(C(F)(F)F)c2)C1 (stereo not drawn)	6.04%	–
C[C@@H]1CN([C@H](C)CO)S(=O)(=O)c2ccc(C#CC3CCCCC3)cc2O[C@H]1CN(C)C(=O)Cc1ccncc1	-16.2%	–
COc1ccc(OC)c(CN2C(=O)CCC2(C)c2nnnn2Cc2ccccc2)c1 (stereo not drawn)	6.01%	–
COc1cc(NC(=O)c2[nH]cnc2C(N)=O)cc(C(=O)Nc2cccc(C(F)(F)F)c2)c1	–	18.4 µM (active)
CCc1nc2c(OCCc3cccc(OC)c3)cccn2c1N(C)C(=O)c1ccc(C)cc1	-2.42%	–
CN(C)CCN1CCN(c2cc(-c3cccc(Cl)c3)nc3ccnn23)CC1	-16.2%	–
C/C(=N/Nc1ccc(Cl)cc1)c1cnnc(-c2ccccc2)n1	12.4%	–
CCN(CCCCOC(=O)c1ccc(OC)c(OC)c1)C(C)Cc1ccc(OC)cc1 (stereo not drawn)	–	18.4 µM (active)
COCC1CCCCN1C(=O)c1cc(COc2ccc(C)c(C)c2)on1 (stereo not drawn)	-2.08%	–
COc1ccc(C(=O)OCC(=O)Nc2cc(C)on2)cc1F	6.13%	–
COc1cccc(/C=N/Nc2cc(C)nc(-c3ccccc3O)n2)c1O	–	8.2 µM (active)
CC(=O)Nc1ccc(Nc2c([N+](=O)[O-])cc(S(C)(=O)=O)cc2[N+](=O)[O-])cc1	-24.2%	–
COc1ccccc1NC(=O)C1=C(C)NC(=O)NC1c1ccc(C)s1 (stereo not drawn)	15.5%	–
COc1ccc(-c2cc(NC=O)c3ncc(-c4cccc(C(=O)N(C)C)c4)n3c2)c(OC)c1	-20.5%	–
COC(=O)CSC1=C(C#N)C(c2ccccc2OC)C(C(=O)OC)C(=O)N1 (stereo not drawn)	10.5%	–
CCc1nc2ccc(C(=O)Nc3cc(-c4ccccc4)ccc3OC)cn2c1N(CC)CC(=O)N(C)C	-29.7%	–
COc1ccc(-c2c(-c3ccc(OC)cc3O)nc(C)nc2C(F)(F)F)cc1	-1.91%	–
